Reference: PubChem BioAssay (Tox21)
Activity calls are given as the source filed them. Entries that show only a call come without a potency. The call rests on the fitted dose curve.

What follows are molecules tested against Acetylcholinesterase (Homo sapiens) (UniProt P22303) (assay: Acetylcholinesterase (AChE) small molecule antagonists: enzyme-based qHTS assay with human liver microsomes (AID 1347399; further: nearly all actives have a fitted effect of over 60% in size)). Conditions: Potency: qHTS inhibition; outcome: qHTS inhibition; series mostly up to 115 µM.
Excerpt: National Center for Advancing Translational Sciences [NCATS]
Division of Preclinical Innovation [DPI]
U.S. Environmental Protection Agency [EPA]
National Institutes of Environmental Health Sciences [NIEHS]
National Toxicology Program [NTP]
U.S. Food and Drug Administration [FDA]
Acetylcholinesterase (AChE) is the primary cholinesterase in the body that hydrolyzes a key neurotransmitter, acetylcholine. Inhibition of AChE activity can lead to neurotoxicity. The known inhibitors include organophosphorous pesticides (OP), chemical warfare agents, drugs, and various phytochemicals. Some compounds like OP compounds may need metabolic activation to be active AChE inhibitors. The cytochrome P450 (CYP) superfamily in the human microsomes is responsible for the metabolism of various endogenous and exogenous compounds.
An enzyme-based assay with the recombinant human AChE, human liver microsomes and Amplite Colormetric acetylcholinesterase assay kit (AAT Bioquest, Sunnyvale, CA) was used to evaluate compounds in the Tox21 10K library that need metabolic activation for AChE inhibition. The assay uses 5, 5-dithiobis-(2-nitrobenzoic acid) (DTNB) to quantify the thiocholine produced from the hydrolysis of acetylthiocholine by AChE.
Tox21 Assay Protocol Summary:
For the enzyme-based AChE assay with microsomes addition, a mixture of human AChE (50 mU/mL) and human liver microsomes (0.25 mg/mL, final concentration) in 3 uL/well was dispensed into black, clear-bottom 1536-well plates using a Multidrop Combi dispenser (Thermo Scientific, MA). Then, 23 nL of compound or DMSO (vehicle control) was transferred into the assay plates by a Pintool Station (Wako Automation, CA). Following compound addition, 1 uL of NADPH (0.25 mg/mL, final concentration) was transferred to the assay plate by a Flying Reagent Dispenser (Beckman Coulter, CA). The plates were incubated for 30 min at 37 C and 5% CO2, followed by the addition of 4 uL of colorimetric detection cocktail solution (DTNB, acetylthiocholine) into each well using a Flying Reagent Dispenser (Beckman Coulter, CA) and then 10 min incubation at room temperature.

Acetylcholinesterase (Homo sapiens), sequence (P22303 whole entry, looked up): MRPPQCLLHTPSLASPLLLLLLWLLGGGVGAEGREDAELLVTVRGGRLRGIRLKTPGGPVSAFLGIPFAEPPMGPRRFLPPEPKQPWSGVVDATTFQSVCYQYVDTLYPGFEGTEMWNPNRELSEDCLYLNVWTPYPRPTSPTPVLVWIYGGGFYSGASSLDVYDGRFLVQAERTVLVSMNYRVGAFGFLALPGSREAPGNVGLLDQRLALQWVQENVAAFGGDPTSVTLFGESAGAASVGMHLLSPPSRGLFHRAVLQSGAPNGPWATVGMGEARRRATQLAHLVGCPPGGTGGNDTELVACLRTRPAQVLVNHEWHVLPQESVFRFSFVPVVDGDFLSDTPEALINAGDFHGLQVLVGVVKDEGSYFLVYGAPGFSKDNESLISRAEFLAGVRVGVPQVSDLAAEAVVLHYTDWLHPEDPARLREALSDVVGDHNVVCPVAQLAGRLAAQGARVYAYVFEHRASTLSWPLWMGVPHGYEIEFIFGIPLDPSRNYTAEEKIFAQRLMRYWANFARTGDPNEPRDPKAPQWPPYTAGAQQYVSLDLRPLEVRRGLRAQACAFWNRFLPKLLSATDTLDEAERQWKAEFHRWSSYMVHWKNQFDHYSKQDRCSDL

SMILES | Potency | activity change, negative = inhibition
O=C(NO)C1(NS(=O)(=O)c2ccc(Oc3ccc(F)cc3)cc2)CCOCC1 | inactive | 
CCCc1ccccc1O | inactive | 
Nc1cc(=O)[nH]c(N)n1 | inactive | 
BrCCOc1ccccc1 | inactive | 
CCN1CCN(c2cc(-c3ccc(F)cc3)c3c(n2)CCCCCC3)CC1 |  | -1.12% [at 23.6 µM] (inactive)
Cc1ccc(S(=O)(=O)NC(=O)NC2CCCCC2)cc1 | inactive | 
Cc1cc(CCCOc2c(C)cc(-c3noc(C(F)(F)F)n3)cc2C)on1 | inactive | 
CC(=O)CCC(C)C | inactive | 
CCCCCCC=O | inactive | 
C=CC(=O)CCCCC | inactive | 
Cc1ccc(N=Nc2c(O)c(C(=O)O)cc3ccccc23)c(S(=O)(=O)O)c1 | inactive | 
Cc1c(C)c2c(c(C)c1OC(=O)c1cccnc1)CC[C@@](C)(CCC[C@H](C)CCC[C@H](C)CCCC(C)C)O2 | inactive | 
c1cc(N(CC2CO2)CC2CO2)ccc1Cc1ccc(N(CC2CO2)CC2CO2)cc1 (stereo not given) | inactive | 
NC(=O)c1nc(-c2cccc(-c3cc(F)ccc3OCC(F)(F)C(F)(F)F)c2)n[nH]1 | inactive | 
Cc1cccc(Oc2ccccc2)c1 | inactive | 
C=C1C(CCl)(CCl)C2(Cl)C(Cl)C(Cl)C1(Cl)C2(Cl)Cl (stereo not given) | inactive | 
OC[C@H](Cc1cccc(O)c1)[C@H](CO)Cc1cccc(O)c1 | inactive | 
CCOC(=O)c1ccc(I)cc1 | inactive | 
CCC1(c2ccccc2)C(=O)NCNC1=O | inactive | 
CCCCCCCCCCCCCCCCCC(=O)OCC(O)CO (stereo not given) | inactive | 

SMILES | Potency | activity change, negative = inhibition
O=c1[nH]nnc2ccccc12 | inactive | 
O=C(O)CNCC(=O)O |  | -0.995% [at 10.5 µM] (inactive)
CCOC(=O)C1=C[C@]2(CC)CCCN3CCc4c(n1c1ccccc41)[C@@H]32 | inactive | 
C=CCCCCCCCCO | inactive | 
CC(=O)c1ccc(OCC(=O)N2CCCCC2)cc1 | inactive | 
OC[C@H]1O[C@@](CO)(O[C@H]2O[C@H](CO)[C@@H](O)[C@H](O)[C@H]2O)[C@@H](O)[C@@H]1O | inactive | 
O=C(c1ccccc1)c1ccc(Cl)cc1 | inactive | 
COC(=O)c1ccccc1O | inactive | 
O=C(O)c1cccc(Oc2ccccc2)c1 | inactive | 
CC(NCCC(c1ccccc1)c1ccccc1)c1ccccc1 (stereo not given) | inactive | 
CCOC(=O)CC(C(C)=O)C(C)=O | inactive | 
Cc1ccccc1Cl | inactive | 
Cc1cccc(Nc2cc(Cl)nc(SCC(=O)O)n2)c1C | inactive | 
CC(=O)/C(C)=C/C1C(C)=CCCC1(C)C (stereo not given) | inactive | 
Cc1cc(Br)ccc1NC(=O)CCl | inactive | 
C[C@H]1C[C@H]2[C@@H]3CCC4=CC(=O)C=C[C@]4(C)[C@@]3(Cl)[C@@H](O)C[C@]2(C)[C@@]1(O)C(=O)CO | inactive | 
CCCCCCCC(=O)OCC(O)CO (stereo not given) | inactive | 
O=C(O)CCCCC(=O)O | inactive | 
NC(=O)Cc1cccc2ccccc12 | inactive | 
CNC(=O)[C@H]1O[C@@H](n2cnc3c(NCc4cc(Cl)ccc4OCc4cc(C)no4)ncnc32)[C@H](O)[C@@H]1N | inactive | 
